Results: PubChem BioAssay
Unmarked numbers belong to inactive results. Activity calls are given as the source filed them.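 The calls were made as follows, unless noted: active = growth inhibition above 50% at the single 2 µM test dose, taken to imply half-maximal potency below 2 µM; inactive = the rest.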

Assay: antimalarial activity against Dd2 strain (AID 2302);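 also: 0% = DMSO untreated growth and 100% = chloroquine plus artemisinin killed control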
Details: P. falciparum Dd2 in RBCs, LDH growth readout, 72 h; at 2 µM; active compounds read high
With `CCc1cn2c3c(cc(C(=O)N[C@@H](Cc4cccc(F)c4)[C@H](O)CNC4CCCCC4)cc13)N(C)S(=O)(=O)CC2` the growth inhibition was 99% (active). In the case of `CC(C)NCc1ccc(-c2ccc(NC(=O)c3ccc(Cl)cc3)cc2)cc1`, the growth inhibition is reported as 8%. `CCc1ccc(NC(=O)c2ccc(CN3CCCN(CC4CCCCC4)CC3)cc2)cc1` showed a growth inhibition of 48%. With `COc1cccc(CNC(=O)c2cccc(-c3cccc(CN4CCC(N5CCCC5)CC4)c3)n2)c1` the growth inhibition was 76% (active). In the case of `CN1CCCC(CN2CCN(Cc3ccc(-c4ccc(-c5nc6ccc(F)cc6[nH]5)cc4)cc3)CC2)C1` (stereo not given), the growth inhibition is reported as 98% (active). With `Nc1ccc(-c2ccc(NC(=O)Nc3cc(C(F)(F)F)ccc3F)cc2)cn1` the growth inhibition was 39%. Work on `COc1ccc2nc(N3CCNCC3)nc(NCCCc3ccccc3)c2c1` yielded a growth inhibition of 43%. With `O=C(N[C@H]1CCN(Cc2ccc(OCCN3CCCC3)c3ccccc23)C1)c1ccc(Cl)c(Cl)c1` the growth inhibition was 51% (active). `Clc1cc(Nc2ncnc3sc(C#Cc4ncc[nH]4)cc23)ccc1OCc1ccccn1` showed a growth inhibition of 6%. For `CCCOc1c(CCNCCCCNCCc2ccc3ccccc3c2OCCC)ccc2ccccc12`, the growth inhibition was 78% (active). For `CCN(CC)CCNc1c2ccc(Cl)cc2nc2ccc(OC)nc12`, the growth inhibition was 99% (active). For `CCn1c2c(c(=N)c3ccccc31)CCC2`, the growth inhibition was 61% (active). In the case of `CCCNCc1ccc(-c2ccc(CN(CCOC)C(=O)CCCOCc3ccccc3)cc2)nc1`, the growth inhibition is reported as 13%. For `CCNc1cc(C(=O)N[C@@H](Cc2ccccc2)[C@H](O)CNC(C)(C)Cc2cccc(OC)c2)cc(N2CCCC2=O)c1`, the growth inhibition was 97% (active). For `CCOc1ccc(C(C)NC(=O)Cc2ccccc2F)cc1OCC` (stereo not given), the growth inhibition was 44%. With `CNC(=O)c1cnc(Nc2ccc(N3CCN(C)CC3)cc2)nc1Nc1ccccc1OC` the growth inhibition was 84% (active). For `CN(C)CCOc1ccnc2ccc(NC(=O)Cc3ccc(-c4ccncc4)c4ccccc34)cc12`, the growth inhibition was 100% (active). With `CC1(C)N=C(N)N=C(N)N1c1cc(Cl)c(Cl)cc1Cl` the growth inhibition was -3%. For `CN(/N=C/c1ccc(Cl)cc1)c1nc(NCCc2ccc(O)cc2)nc(N2CCNCC2)n1`, the growth inhibition was 97% (active). `O=C(NCc1ccccc1F)c1ccc(N2CCC(NCc3cccc(-n4cccn4)c3)CC2)cc1` gave a growth inhibition of 3%. `COc1cc(F)c2nccc([C@@H](O)CN3CCC(NCc4cc5c(cc4F)OCCO5)CC3)c2c1` showed a growth inhibition of 45%. Molecule `CCCCCCCCS(=O)(=O)NCCCC1CCN(CCCCCNC(=O)C=Cc2ccc(Cl)c(Cl)c2)CC1` has a growth inhibition of 26%. For `Nc1ccc2[nH]cc(C3CCN(CCC4CCN(C(=O)/C=C/c5ccc(Cl)c(Cl)c5)CC4)CC3)c2n1`, the growth inhibition was 78% (active). With `Cc1ccc(S(=O)(=O)N2CCN(C(=O)c3cc(-c4ccccc4)n[nH]3)CC2)cc1` the growth inhibition was 88% (active). For `CCCNC[C@@H](O)[C@H](Cc1ccccc1)NC(=O)c1cc(NCC)cc(N2CCCC2=O)c1`, the growth inhibition was 76% (active). In the case of `COc1ccc(C2C(C(=O)Nc3ccc4c(c3)OCO4)c3cc(OC)c(OC)cc3C(=O)N2C)cc1` (stereo not given), the growth inhibition is reported as 54% (active). `O=C(Cc1ccc(NC(=O)c2ccc(O)c(-c3ccc(Cl)c(Cl)c3)c2)cc1)NCCN1CCOCC1` gave a growth inhibition of 24%. For `Cc1csc2nc(-c3ccccn3)nc(Nc3ccc4ncsc4c3)c12`, the growth inhibition was 91% (active). For `CC(=O)Nc1ccc(C2NC(=O)NC(c3ccccc3)=C2c2nc3ccccc3s2)cc1` (stereo not given), the growth inhibition was 96% (active). `CS(=O)(=O)CCNCc1nc(-c2ccc3c(Nc4ccc(Cl)cc4F)ccnc3c2)cs1` gave a growth inhibition of 28%. `Cc1cccc2[nH]c(-c3cccc(-c4ccc(NC(=O)CN5CCOCC5)cc4)c3)nc12` gave a growth inhibition of 12%. With `Cc1cc(NN=Cc2ccc(Cl)cc2)c2ccc(F)cc2n1` the growth inhibition was 87% (active). With `N#CN1CC[C@H](CS(=O)(=O)c2cccc(Br)c2)C1` the growth inhibition was 74% (active). `CC(C)(C)Oc1ccc(C[C@@H]2NC3(C(=O)N(Cc4ccc(Cl)c(Cl)c4)c4ccccc43)C3C(=O)N(c4ccc(Br)cc4)C(=O)C32)cc1` (stereo not given in full) gave a growth inhibition of 25%. For `CN(c1ccc(F)cc1)S(=O)(=O)c1ccc(Cl)c(C(=O)Nc2cccc(C#N)c2)c1`, the growth inhibition was 58% (active). For `Ic1cc(Nc2ncnc3ccsc23)ccc1OCc1ccccc1`, the growth inhibition was 81% (active). In the case of `Cc1cc(NC(=O)Nc2ccc3nc(C)oc3c2)c2cc(Cl)ccc2n1`, the growth inhibition is reported as 57% (active). With `Cc1ccc(N2C(N)=NC(N)=NC2c2ccccc2)cc1` (stereo not given) the growth inhibition was 1%. In the case of `Cc1cc(-c2cccc3c(C(=O)N4CCc5cc6nccc(N7CCCN(C)CC7)c6cc54)cccc23)cc(C)n1`, the growth inhibition is reported as 100% (active). For `O=S(=O)(Nc1cc2c(cc1O)CCNCC2)c1ccc(-c2ccc(Cl)cc2)cc1`, the growth inhibition was 0%.

Assay: HepG2 cytotoxicity, primary screen, cytotoxicity control for P. falciparum antimalarial project, cell-based, ATP luminescence (AID 2303;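 active = inhibition above 50%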;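 also: 0% = DMSO wells and 100% = digitonin-killed cells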)
Details: HepG2 viability, 24-48 h, at 10 µM, active compounds read high
In the case of `CCc1cn2c3c(cc(C(=O)N[C@@H](Cc4cccc(F)c4)[C@H](O)CNC4CCCCC4)cc13)N(C)S(=O)(=O)CC2`, the inhibition is reported as 5%. For `CC(C)NCc1ccc(-c2ccc(NC(=O)c3ccc(Cl)cc3)cc2)cc1`, the inhibition was 60% (active). With `CCc1ccc(NC(=O)c2ccc(CN3CCCN(CC4CCCCC4)CC3)cc2)cc1` the inhibition was 48%. With `COc1cccc(CNC(=O)c2cccc(-c3cccc(CN4CCC(N5CCCC5)CC4)c3)n2)c1` the inhibition was 22%. In the case of `CN1CCCC(CN2CCN(Cc3ccc(-c4ccc(-c5nc6ccc(F)cc6[nH]5)cc4)cc3)CC2)C1` (stereo not given), the inhibition is reported as 90% (active). `Nc1ccc(-c2ccc(NC(=O)Nc3cc(C(F)(F)F)ccc3F)cc2)cn1` showed an inhibition of -6%. Molecule `COc1ccc2nc(N3CCNCC3)nc(NCCCc3ccccc3)c2c1` has an inhibition of 31%. With `O=C(N[C@H]1CCN(Cc2ccc(OCCN3CCCC3)c3ccccc23)C1)c1ccc(Cl)c(Cl)c1` the inhibition was 90% (active). `Clc1cc(Nc2ncnc3sc(C#Cc4ncc[nH]4)cc23)ccc1OCc1ccccn1` gave an inhibition of 10%. With `CCCOc1c(CCNCCCCNCCc2ccc3ccccc3c2OCCC)ccc2ccccc12` the inhibition was 100% (active). `CCN(CC)CCNc1c2ccc(Cl)cc2nc2ccc(OC)nc12` showed an inhibition of 20%. Work on `CCn1c2c(c(=N)c3ccccc31)CCC2` yielded an inhibition of 11%. With `CCCNCc1ccc(-c2ccc(CN(CCOC)C(=O)CCCOCc3ccccc3)cc2)nc1` the inhibition was -2%. In the case of `CCNc1cc(C(=O)N[C@@H](Cc2ccccc2)[C@H](O)CNC(C)(C)Cc2cccc(OC)c2)cc(N2CCCC2=O)c1`, the inhibition is reported as 7%. `CCOc1ccc(C(C)NC(=O)Cc2ccccc2F)cc1OCC` (stereo not given) gave an inhibition of 15%. In the case of `CNC(=O)c1cnc(Nc2ccc(N3CCN(C)CC3)cc2)nc1Nc1ccccc1OC`, the inhibition is reported as 8%. In the case of `CN(C)CCOc1ccnc2ccc(NC(=O)Cc3ccc(-c4ccncc4)c4ccccc34)cc12`, the inhibition is reported as 10%. `CC1(C)N=C(N)N=C(N)N1c1cc(Cl)c(Cl)cc1Cl` showed an inhibition of 11%. With `CN(/N=C/c1ccc(Cl)cc1)c1nc(NCCc2ccc(O)cc2)nc(N2CCNCC2)n1` the inhibition was 10%. Molecule `O=C(NCc1ccccc1F)c1ccc(N2CCC(NCc3cccc(-n4cccn4)c3)CC2)cc1` has an inhibition of 9%. With `COc1cc(F)c2nccc([C@@H](O)CN3CCC(NCc4cc5c(cc4F)OCCO5)CC3)c2c1` the inhibition was 23%. With `CCCCCCCCS(=O)(=O)NCCCC1CCN(CCCCCNC(=O)C=Cc2ccc(Cl)c(Cl)c2)CC1` the inhibition was 100% (active). `Nc1ccc2[nH]cc(C3CCN(CCC4CCN(C(=O)/C=C/c5ccc(Cl)c(Cl)c5)CC4)CC3)c2n1` showed an inhibition of 27%. `Cc1ccc(S(=O)(=O)N2CCN(C(=O)c3cc(-c4ccccc4)n[nH]3)CC2)cc1` gave an inhibition of -8%. `CCCNC[C@@H](O)[C@H](Cc1ccccc1)NC(=O)c1cc(NCC)cc(N2CCCC2=O)c1` gave an inhibition of -9%. Molecule `COc1ccc(C2C(C(=O)Nc3ccc4c(c3)OCO4)c3cc(OC)c(OC)cc3C(=O)N2C)cc1` (stereo not given) has an inhibition of 12%. Work on `O=C(Cc1ccc(NC(=O)c2ccc(O)c(-c3ccc(Cl)c(Cl)c3)c2)cc1)NCCN1CCOCC1` yielded an inhibition of 10%. Molecule `Cc1csc2nc(-c3ccccn3)nc(Nc3ccc4ncsc4c3)c12` has an inhibition of -3%. With `CC(=O)Nc1ccc(C2NC(=O)NC(c3ccccc3)=C2c2nc3ccccc3s2)cc1` (stereo not given) the inhibition was -3%. `CS(=O)(=O)CCNCc1nc(-c2ccc3c(Nc4ccc(Cl)cc4F)ccnc3c2)cs1` showed an inhibition of 19%. For `Cc1cccc2[nH]c(-c3cccc(-c4ccc(NC(=O)CN5CCOCC5)cc4)c3)nc12`, the inhibition was 59% (active). `Cc1cc(NN=Cc2ccc(Cl)cc2)c2ccc(F)cc2n1` showed an inhibition of 6%. For `N#CN1CC[C@H](CS(=O)(=O)c2cccc(Br)c2)C1`, the inhibition was 8%. With `CC(C)(C)Oc1ccc(C[C@@H]2NC3(C(=O)N(Cc4ccc(Cl)c(Cl)c4)c4ccccc43)C3C(=O)N(c4ccc(Br)cc4)C(=O)C32)cc1` (stereo not given in full) the inhibition was 1%. `CN(c1ccc(F)cc1)S(=O)(=O)c1ccc(Cl)c(C(=O)Nc2cccc(C#N)c2)c1` gave an inhibition of 5%. Work on `Ic1cc(Nc2ncnc3ccsc23)ccc1OCc1ccccc1` yielded an inhibition of 22%. Work on `Cc1cc(NC(=O)Nc2ccc3nc(C)oc3c2)c2cc(Cl)ccc2n1` yielded an inhibition of -10%. With `Cc1ccc(N2C(N)=NC(N)=NC2c2ccccc2)cc1` (stereo not given) the inhibition was 11%. In the case of `Cc1cc(-c2cccc3c(C(=O)N4CCc5cc6nccc(N7CCCN(C)CC7)c6cc54)cccc23)cc(C)n1`, the inhibition is reported as 17%. For `O=S(=O)(Nc1cc2c(cc1O)CCNCC2)c1ccc(-c2ccc(Cl)cc2)cc1`, the inhibition was 10%.
